Data on 54 molecules can be found in PubChem BioAssay AID2235 (The Scripps Research Institute Molecular Screening Center, 2010).

Screen size: about 320,000 compounds; about 2,800 (0.88%) were called active. The full list was thinned out, with actives kept by preference. A number with no mark means an inactive call.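 How the source made its calls: active means inhibition above the mean inhibition of all tested compounds plus 3 SD, computed separately for each screening campaign (cut at about 15% in these data); inactive means the rest.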

Serine/threonine-protein phosphatase PP1-alpha catalytic subunit (Homo sapiens), sequence (P62136 whole entry, looked up): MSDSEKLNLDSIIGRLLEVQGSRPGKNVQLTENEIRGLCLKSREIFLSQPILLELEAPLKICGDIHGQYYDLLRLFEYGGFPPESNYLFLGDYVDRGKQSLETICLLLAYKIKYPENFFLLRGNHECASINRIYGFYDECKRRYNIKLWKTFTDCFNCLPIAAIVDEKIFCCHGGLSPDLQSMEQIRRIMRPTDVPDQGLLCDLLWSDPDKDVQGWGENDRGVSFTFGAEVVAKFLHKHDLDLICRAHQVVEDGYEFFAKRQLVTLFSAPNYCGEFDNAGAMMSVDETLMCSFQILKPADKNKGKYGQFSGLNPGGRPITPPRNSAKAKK

This test addresses Serine/threonine-protein phosphatase PP1-alpha catalytic subunit (Homo sapiens) (UniProt P62136). Nature of the test: PP1-alpha phosphatase inhibitors, primary screen, counter-screen for PP5 inhibitor project, biochemical, fluorescence, OMFP substrate, single point (AID 2235). The note with it: purified PP1alpha, at 6.7 µM, active compounds read high.
Broadly, the inhibition is the change of the read-out against control, counted positive when it falls. In the case of `Cc1nc(Cl)cc(N/N=C/c2ccccc2)n1`, the inhibition was -6.15%.

As for `CC(C(=O)Nc1ccc(S(=O)(=O)N2CCCC2)cc1)N(C)Cc1ccc(F)cc1` (centres undefined), the inhibition is -3.95%.

For `CNC(=O)C1CCN(S(=O)(=O)c2c(C)noc2/C=C/c2cccc(C)c2)CC1`, the inhibition was 0.59%.

As to `CN1C(=O)c2ccc(C(=O)Nc3ccc(Br)cn3)cc2C1=O`, the inhibition is -4.13%.

On to `Cc1ccc(C)c(Cn2nnc3c(=O)[nH]c(C(=O)Nc4ccc(F)cc4)nc32)c1`, for which the inhibition was 46.5% (active).

As to `O=C1CC(c2ccccc2)=NN1c1ccc([N+](=O)[O-])cc1`, the inhibition was 15.4% (active).

Consider `Cc1cccc(NC(=O)c2ccc(S(=O)(=O)N(C)CC3CCCO3)cc2)c1C` (centres undefined), for which the inhibition was 0.75%.

With `Cc1ccc(N2C(=O)C3N=NN(CC(=O)N4N=C(c5cccc6ccccc56)CC4c4ccccc4)C3C2=O)cc1` (centres undefined), the inhibition is 29.8% (active).

In the case of `Oc1ccc(C2Nc3cccc4cccc(c34)N2)cc1`, the inhibition is 30.9% (active).

Turning to `COC(=O)c1ccc(-n2cnc3ccccc32)nc1`, the inhibition was 1.21%.

For `O=C(CCCN1C(=O)/C(=C/c2ccccc2)SC1=S)Nc1ccc(O)cc1`, the inhibition was 1.67%.

For the molecule `Cc1nc2c(C(=O)NCc3ccc4c(c3)OCO4)c[nH]n2c(=O)c1Cc1ccccc1F`, the inhibition is 42.6% (active).

For the molecule `Cc1ccc(O)c(CNc2nc3ccccc3n2C)c1`, the inhibition was -1.3%.

For `C/C(=N/NC(=O)CCc1ccccc1)c1ccco1`, the inhibition is -1.45%.

In the case of `Cc1ccc(-c2nn(-c3ccccc3)cc2/C=C/C(=O)Nc2cccc(S(N)(=O)=O)c2)cc1`, the inhibition was 2.13%.

As for `CCCN(CCC)CCCNC(=O)CNC(=O)c1nn(-c2ccc(OC)cc2)c(=O)c2ccccc12`, the inhibition was -4.54%.

As to `CCN(CC)c1ccc(NC(=O)CN2C(=O)NC3(CCc4ccccc43)C2=O)cc1` (centres undefined), the inhibition was 3.2%.

As for `COc1ccc(C2=NN(C(=O)CSc3nnnn3C)C(c3ccco3)C2)cc1` (centres undefined), the inhibition was -2.47%.

In the case of `COCCCNC(=O)C1CC(=O)N(c2ccc(C)cc2)C1` (centres undefined), the inhibition is 73.3% (active).

For the molecule `CC(=O)c1c(C)[nH]c(C(=O)OCC(=O)Nc2sc3c(c2C#N)CCCC3)c1C`, the inhibition is 8.8%.

Take `CN(C(=O)CN(CCO)CC(=O)N(C)C(C)(C)Cc1ccccc1)C(C)(C)Cc1ccccc1`: the inhibition is 21.1% (active).

Turning to `COC(=O)N1CN(C(=O)OC)CN(C(=O)OC)C1`, the inhibition is -3.93%.

Turning to `CN1C(=O)/C(=C/c2ccco2)SC1=Nc1cccc(C(=O)O)c1`, the inhibition is -2.67%.

`CSC1=NCCN1C(=O)Cc1cccc2ccccc12`: the inhibition is -1.43%.

Consider `CC(=O)c1ccc(N2C(=NC(=O)C(C)C)SC3CS(=O)(=O)CC32)cc1` (centres undefined), for which the inhibition is -3.39%.

`COc1cc(NC(=S)NNC(=O)CC(C)C)c(OC)cc1Cl`: the inhibition is -3.43%.

As for `O=C(NC(=S)NC1CCS(=O)(=O)C1)c1cccc([N+](=O)[O-])c1` (centres undefined), the inhibition was -0.09%.

For the molecule `Cc1cc(C)c(-c2csc(NC(=O)CCCc3nc4ccccc4c(=O)[nH]3)n2)c(C)c1`, the inhibition is 1.77%.

Consider `Cc1ccc(-c2noc(CSc3nnnn3-c3ccccc3)n2)cc1`, for which the inhibition was 0.28%.

In the case of `Cc1ccc(NC(=O)NC(=O)N(C2CCCCC2)S(=O)(=O)c2ccccc2)cc1`, the inhibition is 0.85%.

Consider `CC(C)n1ncc2c(C(=O)Nc3ccc(CC#N)cc3)cc(C3CC3)nc21`, for which the inhibition was 0.77%.

For the molecule `O=C(CCN1C(=O)[C@@H]2Cc3ccccc3CN2C1=O)NCCc1ccccc1`, the inhibition was -2.43%.

With `C=CCOc1cccc(C2C(C(=O)c3ccc(C)o3)=C(O)C(=O)N2CCCn2ccnc2)c1` (centres undefined), the inhibition was 17.4% (active).

For the molecule `CCC(C)N(C(=O)COC(=O)c1nc(Cl)ccc1Cl)C1CCS(=O)(=O)C1` (centres undefined), the inhibition is -0.12%.

Take `CS(=O)(=O)C1=NN2C(=N)/C(=C\c3ccc(OCCOc4ccccc4)cc3)C(=O)N=C2S1`: the inhibition is 12.2%.

For `O=C(Nc1cccc(F)c1)c1cc(-c2ccco2)nc2ccccc12`, the inhibition was 17% (active).

As for `C=CCn1c(SCc2ccc(C(=O)NCCO)cc2)nc2ccccc2c1=O`, the inhibition was 2.26%.

On to `O=C(O)c1ccccc1OCc1ccccc1Cl`, for which the inhibition was -3.14%.

For `CCOC(=O)c1c(Cc2ccc(Cl)cc2)c[nH]c1C`, the inhibition is 0.15%.

`O=C(c1cc(C(=O)N2CCN(c3ccc(F)cc3)CC2)cc([N+](=O)[O-])c1)N1CCN(c2ccc(F)cc2)CC1`: the inhibition is 1.38%.

Take `CSc1ccc(/C=N/NC(=O)c2cccc(Cl)c2)cc1`: the inhibition was -0.88%.

As to `CCOc1ccc(NC(=O)NNC(=O)c2ccc(Cl)cc2Cl)cc1`, the inhibition is 3.13%.

On to `Fc1ccc(/C=N/n2c(COc3ccccc3)n[nH]c2=S)cc1`, for which the inhibition is 1.88%.

Regarding `O=C(CN1C(=O)C2C3C=CC(C3)C2C1=O)NCC1COc2ccccc2O1` (centres undefined), the inhibition was 0.06%.

Turning to `O=C1Nc2cc(C(=O)N3CCN(c4ccc(F)cc4)CC3)ccc2NC1CSCc1cccc(F)c1` (centres undefined), the inhibition is 14.3%.

Consider `NS(=O)(=O)c1ccc(NC(=S)Nc2ccc(Br)c(Cl)c2)cc1`, for which the inhibition is 0.34%.

Regarding `CCc1ccc(N(CC)c2ncnc3nc[nH]c23)cc1`, the inhibition was 2.16%.

With `COc1ccc(/C=N/NC(=O)c2ccc3c(c2)OCCO3)c(OC)c1`, the inhibition is -5.02%.

In the case of `Cc1nn(C)c(Oc2ccc(Cl)cc2)c1C=O`, the inhibition is -4.58%.

In the case of `O=S(=O)(NN=C1CCCCCCC1)c1ccc(Br)cc1`, the inhibition is -0.57%.

Take `O=C1C(=O)N(CC2COc3ccccc3O2)c2ccccc21` (centres undefined): the inhibition is 18.4% (active).

Turning to `Cc1ncc(CO)c(/C=N/NC(=O)c2cccc(S(=O)(=O)N3CCCC3)c2)c1O`, the inhibition was 2.87%.

Turning to `COc1ccc(C(=O)NC2(C(F)(F)F)NC(=O)N(CCCc3ccccc3)C2=O)c(OC)c1OC` (centres undefined), the inhibition was 1.31%.

For `Brc1ccc(C2=CC(c3ccco3)n3ncnc3N2)cc1` (centres undefined), the inhibition was 0.45%.
